Structures can show the parent of a compound that is named as a salt.

We go through 38 compounds from the supplement of paper PMC8047044.

This assay has as its system Neuro-2a. The assay can be described thus: neurite formation score, plate-normalized to DMSO control mean 5.04 (score (0-8 scale)); higher = more or longer neurites. The following applies: 0.1 µM. The procedure: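 Neuro-2a mouse neuroblastoma cells in PLL-coated 96-well plates were pre-treated for 1 h in DMEM(+) with each kinase inhibitor at 0.1 µM, then switched to serum-free DMEM(-) with inhibitor to induce neurite outgrowth and fixed about 2-3 h later. Three blinded observers scored neurite formation from 0 (no neurites) to 8 (long neurites on almost all cells).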
As to `Cc1cc(NC(=O)c2cccc(NC(=O)/C=C/CN(C)C)c2)ccc1Nc1nccc(-c2cccnc2)n1`, the neurite formation score worked out at 4.58. Compound `O=C(NC[C@H](O)CO)c1ccncc1Nc1ccc(I)cc1F` displayed a neurite formation score of 5.54. Turning to `O=c1cc(N2CCOCC2)oc2c(-c3cccc4c3sc3ccccc34)cccc12`, the neurite formation score is 4.21. `CC(C)(C)c1nc(-c2cccc(NS(=O)(=O)c3c(F)cccc3F)c2F)c(-c2ccnc(N)n2)s1` yielded a neurite formation score of 5.25. Take `COc1cc(C(=O)NC2CCN(C)CC2)ccc1Nc1ncc2c(n1)N(C1CCCC1)CC(F)(F)C(=O)N2C`: the neurite formation score was 4.25. Then `C=CC(=O)Nc1cc(Nc2nccc(-c3cn(C)c4ccccc34)n2)c(OC)cc1N(C)CCN(C)C`, with 3.76. Then `CC(=O)Nc1nc(C)c(-c2ccc(Cl)c(S(=O)(=O)NCCO)c2)s1`, with 3.88; and `O=C(NOC[C@H](O)CO)c1ccc(F)c(F)c1Nc1ccc(I)cc1F`, with 4.71; and `Cc1nc(Nc2n[nH]c3c2CN(C(=O)N[C@H](CN(C)C)c2ccccc2)C3(C)C)c2sccc2n1`, with 4.92. In turn, `Nc1ccc(-c2ccc3ncc4ccc(=O)n(-c5cccc(C(F)(F)F)c5)c4c3c2)cn1` [Torin 2] gave a neurite formation score of 3.42.

With `O=C(NC1CCNCC1)c1n[nH]cc1NC(=O)c1c(Cl)cccc1Cl`, the neurite formation score stood at 5.88. Consider `CN(C)Cc1cccc(N=C(c2ccccc2)c2c(O)[nH]c3cc(C(=O)N(C)C)ccc23)c1`, for which the neurite formation score was 5.54. Compound `C#Cc1cccc(Nc2ncnc3cc(OCCOC)c(OCCOC)cc23)c1` [Erlotinib Hydrochloride] registered a neurite formation score of 5.21. `CN1CCN(c2ccc(OC(F)(F)F)c(Nc3ncc4c(n3)-c3c(c(C(N)=O)nn3CCO)CC4)c2)CC1` gave a neurite formation score of 4.42. `Cc1ccc(S(=O)(=O)/C=C/C#N)cc1` yielded a neurite formation score of 2.42.

For `COc1cc2nccc(Oc3ccc(NC(=O)Nc4ccc(F)cc4F)c(F)c3)c2cc1OC`, the neurite formation score was 4.38. With `N#Cc1c(O)c2c(-c3ccc(-c4ccccc4O)cc3)csc2[nH]c1=O`, the neurite formation score is 5.58.

In turn, `Cc1cc(C)c(/C=C2\C(=O)Nc3ccccc32)[nH]1` [Semaxanib (SU5416)] yielded a neurite formation score of 5.42. Take `Oc1ccc2ccccc2c1SSc1c(O)ccc2ccccc12`: the neurite formation score was 5.42. `O=C1c2ccccc2-c2n[nH]c3cccc1c23`: the neurite formation score turned out to be 3.92.

In the case of `COc1nccc(-c2c(-c3ccc(F)cc3)ncn2C2CCC(O)CC2)n1` (stereo not drawn), the neurite formation score was determined as 5.25. Take `O=C(O)CCC(=O)Nc1ccc(Br)cn1` [Bikinin]: the neurite formation score was determined as 1.42. Turning to `COc1ccc2c(OCc3nnc4ccc(-c5ccccc5)nn34)ccnc2c1`, the neurite formation score worked out at 5.75.

Take `c1cc(-c2cnn3cc(-c4ccc(N5CCNCC5)cc4)cnc23)c2cccnc2c1`: the neurite formation score turned out to be 4.75.

`COc1cc2ncnc(Nc3cccc(Cl)c3)c2cc1OC`: the neurite formation score was 5.54. In turn, `CC(C)(C)Cn1c(N)nc2ccc(-c3[nH]c(C(C)(C)C)nc3-c3ccc(F)cc3)nc21` registered a neurite formation score of 5.54.

Compound `CN1C/C=C/CCOc2cccc(c2)-c2ccnc(n2)Nc2cccc(c2)C1` displayed a neurite formation score of 4.42.

`CC[C@@H]1C(=O)N(C)c2cnc(Nc3ccc(C(=O)NC4CCN(C)CC4)cc3OC)nc2N1C1CCCC1` came in with a neurite formation score of 4.58.

In turn, `Cn1cc(C2=C(c3cn(CCCSC(=N)N)c4ccccc34)C(=O)NC2=O)c2ccccc21` [Ro 31-8220 Mesylate] displayed a neurite formation score of 3.08. Regarding `CS(=O)(=O)c1cccc(CNc2nc(Nc3ccc4c(c3)CCC(=O)N4)ncc2C(F)(F)F)c1`, the neurite formation score amounted to 5.09. In the case of `CNC(=O)c1c(F)cccc1Nc1nc(Nc2cc3c(cc2OC)CCN3C(=O)CN(C)C)nc2[nH]ccc12`, the neurite formation score is 4.58.

For the compound `CCN1CCN(Cc2ccc(-c3cc4c(N[C@H](C)c5ccccc5)ncnc4[nH]3)cc2)CC1`, the neurite formation score was 4.54. Then `COc1cc2c(c(OC)c1OC)-c1c(cc3c(c1OC)OCO3)CC(C)C(C)C2` (stereo not drawn) [Schizandrin B], with 5.08. On to `Cc1cc(N2CCOCC2)cc2[nH]c(-c3c(NC[C@@H](O)c4cccc(Cl)c4)cc[nH]c3=O)nc12`, for which the neurite formation score worked out at 4.71. `C[C@H]1[C@H](C)CC[C@]2(C(=O)O)CC[C@]3(C)C(=CC[C@@H]4[C@@]5(C)C[C@@H](O)[C@H](O)[C@@](C)(CO)[C@@H]5CC[C@]43C)[C@H]12` [Asiatic acid] registered a neurite formation score of 5.08. Then `COC(=O)Nc1nc2cc(C(=O)c3cccs3)ccc2[nH]1` [Nocodazole], with 1.58; and `Cc1cc(Nc2cc(CN3CCOCC3)c3nc(C)c(Cc4ccc(Cl)cc4F)n3n2)n[nH]1`, with 5.25.

As for `Cn1cnc2c(F)c(Nc3ccc(Br)cc3F)c(C(=O)NOCCO)cc21`, the neurite formation score worked out at 5.38.
